Screening results from PubChem.
Marburg entry inh: qHTS for inhibitors of binding or entry into cells for Marburg Virus | Potency, µM (highest dose often 37.8 µM), hits mostly inhibitors | Marburg virus pseudotyped entry inhibition, cell reporter | 300,000 tested, 1.8% active | AID 540276, 2011; calls by dose curve; tested in HEK293 cells
LASV entry inh: qHTS for Inhibitors of binding or entry into cells for Lassa Virus; Potency, µM (top dose mostly 37.9 µM), most hits filed as inhibitors; 300,000 tested, 1.2% active; Lassa virus pseudotype entry inhibition, cell reporter; AID 540256, 2011; calls by dose curve; tested in HEK293 cells; further: nearly all actives have a fitted effect of over 50% in size
HCMV antiviral: qHTS Assay for inhibitors of the human cytomegalovirus (HCMV); HFF cells, HCMV-luciferase reporter, 72 h; hits give low values; activity change, negative = inhibition, % at 57.5 µM; 410,000 tested, 4.5% active; AID 1259415, 2018; in the data active means activity change below about -60%; inconclusive means no clear call, values can overlap the other calls; inactive means above about -39%
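Compounds were evaluated in HFFs infected with an HCMV luciferase reporter virus (MOI 1 PFU/cell). Luciferase in lysates collected 72 h post infection served as the replication measure.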
Vaccinia mCherry: qHTS for Stage-Specific Inhibitors of Vaccinia Orthopoxvirus: mCherry Reporter Primary qHTS | Vaccinia virus mCherry reporter infection, fluorescence | Potency, µM (doses to about 36.5 µM), hits mostly inhibitors | 310,000 tested, 0.63% active; calls by dose curve; tested in A549 cells; further: nearly all actives have a fitted effect of over 35% in size
VACV Venus inh: qHTS for Stage-Specific Inhibitors of Vaccinia Orthopoxvirus: Venus Reporter Primary qHTS; Vaccinia virus Venus reporter expression, fluorescence; Potency, µM (titrated, usually from 36.5 µM), actives largely listed as inhibitors; 330,000 tested, 0.46% active; AID 720580, 2013; calls by dose curve; tested in A549 cells; further: nearly all actives have a fitted effect of over 30% in size
FMDV antiviral: High Throughput Screening for Foot and Mouth Disease Virus Antivirals. 410,000 tested, 1.2% active. Potency, µM (titrated, usually from 57.9 µM), usual class: inhibitors. FMDV antiviral cell-based qHTS; calls by dose curve; tested in HEK293T cells; further: read-out not given here; nearly all actives have a fitted effect of over 45% in size
Of the large screens only hits and unclear results are named; the others gave an inactive call; ! = not active in a repeat. A selection: hits, their analogues and other compounds. The true share with any hit is near 6.5%.

Cc1ccc(CCNC(=O)CCc2cn(Cc3ccccc3C)c3ccccc23)cc1	LASV entry inh inconclusive (no result: Marburg entry inh)
CCNC(=O)c1cc2c(=O)n3cccc(C)c3nc2n(CCc2ccccc2)c1=N	HCMV antiviral -103
O=C(NCc1ccco1)c1ccccc1-c1ccccc1	HCMV antiviral -80 (no result: Vaccinia mCherry, VACV Venus inh)
COc1ccc(CCNC(=O)N2c3ccccc3Sc3ccccc32)cc1	Marburg entry inh inconclusive, LASV entry inh inconclusive, HCMV antiviral inconclusive, Vaccinia mCherry inconclusive, VACV Venus inh inconclusive, FMDV antiviral 18µM
Cc1cccc(NC(=O)c2ccc(F)c(S(=O)(=O)N3CCC4(CC3)OCCO4)c2)c1	none (no result: Marburg entry inh)
CCn1c(SCC(=O)N/N=C/c2c[nH]c3ccccc23)nnc1-c1ccc(C(C)(C)C)cc1	Marburg entry inh inconclusive, LASV entry inh 4.5µM, HCMV antiviral -75, Vaccinia mCherry inconclusive, FMDV antiviral inconclusive
COc1ccc(-c2nsc(SCC(=O)NCC3CCCO3)n2)cc1 (stereo unspecified)	HCMV antiviral -77.3
COc1ccc(/C=C2\CCCCC2=O)cc1	LASV entry inh inconclusive
O=C(Nc1ccc(Oc2ccccc2)cc1)c1ccc(F)c(S(=O)(=O)N2CCN(c3ccccc3F)CC2)c1	LASV entry inh inconclusive, HCMV antiviral -78.7, FMDV antiviral inconclusive (no result: Marburg entry inh)
Oc1ccc(Nc2nc(NCC3CCCO3)c3ccccc3n2)cc1 (stereo unspecified)	Marburg entry inh inconclusive, LASV entry inh inconclusive (no result: Vaccinia mCherry, VACV Venus inh)
Brc1cccc(-c2nnn3c2nc(NCc2ccc4c(c2)OCO4)c2ccccc23)c1	Marburg entry inh inconclusive
CCCNC(=O)C1(C)CCCN(Cc2ccc(-c3ccccc3)cc2)C1 (stereo unspecified)	none (no result: Marburg entry inh, LASV entry inh)
Cc1cc(C)c(C(=O)NC2CCCc3c2cnn3-c2cccc(C)c2C)o1 (stereo unspecified)	Marburg entry inh inconclusive, LASV entry inh inconclusive, HCMV antiviral -74
Cc1c(C(=O)Nc2ccncc2)sc2nc(-c3ccccc3)cn12	VACV Venus inh inconclusive, FMDV antiviral 20µM (no result: Marburg entry inh, LASV entry inh)
COc1cc(CN2CCCC(n3cc(C(=O)N4CCCCC4)nn3)C2)cc(OC)c1OC (stereo unspecified)	none (no result: Marburg entry inh, LASV entry inh, HCMV antiviral)
CC(C)(C)c1ccc(-n2ncc3c2CCCC3NC(=O)CCn2cncn2)cc1 (stereo unspecified)	HCMV antiviral -67.5
CC(=O)N1CCC2(CC1)C/C(=N\NC(=S)Nc1ccccc1C)c1cc(O)ccc1O2	none (no result: Marburg entry inh, LASV entry inh, Vaccinia mCherry, VACV Venus inh)
CN1CCN(/N=C/c2ccc(N(c3ccccc3)c3ccccc3)cc2)CC1	Marburg entry inh 1.3µM, LASV entry inh 0.63µM, FMDV antiviral inconclusive
CCc1ccc(N(C(=O)c2snc(C(N)=O)c2N)C(C(=O)NC2CCCC2)c2ccco2)cc1 (stereo unspecified)	Marburg entry inh 7.94µM, LASV entry inh inconclusive, HCMV antiviral inconclusive
CCOC(=O)C(CN1CCCC1)c1ccccc1 (stereo unspecified)	none (no result: Marburg entry inh, LASV entry inh)
N#Cc1ccc(C(=O)Nc2ccc3ccccc3c2)cc1	Marburg entry inh inconclusive, LASV entry inh 3.98µM, Vaccinia mCherry inconclusive
Cc1cc(C)c(C#N)c(SCCS(=O)(=O)c2ccc(Cl)cc2)n1	LASV entry inh inconclusive, HCMV antiviral inconclusive, Vaccinia mCherry 4.5µM, VACV Venus inh inconclusive
CCCCCCN1C[C@H](O)[C@@H](n2cc(-c3ccc(F)cc3)nn2)C[C@H]1c1ccc(C)cc1	LASV entry inh 25µM (no result: Marburg entry inh, HCMV antiviral, Vaccinia mCherry, VACV Venus inh, FMDV antiviral)
CC1=C(c2ccc(C(C)C)cc2)S(=O)(=O)N=C1N1CCC(C(=O)NCc2ccccc2)CC1	LASV entry inh inconclusive (no result: Marburg entry inh)
CC(C)(C)OC(=O)NCc1ccc(CNC(=O)c2[nH]cnc2C(=O)Nc2ccccc2F)cc1	Vaccinia mCherry inconclusive, VACV Venus inh inconclusive, FMDV antiviral 20µM (no result: Marburg entry inh, LASV entry inh)
c1ccc2oc(-c3[nH]ncc3CN3CCSCC3)cc2c1	Marburg entry inh inconclusive
CCN(CC)C(=O)CSc1nc2cc3c(cc2c(=O)n1Cc1ccc(C(=O)NCCc2ccc(OC)c(OC)c2)cc1)OCO3	HCMV antiviral -83 (no result: Marburg entry inh)
COc1ccccc1-c1cc(C(=O)NCc2ccccc2)c2c(-c3ccc(C)cc3)[nH]nc2n1	none (no result: Marburg entry inh)
O=C(Nc1ccc2oc(-c3ccc4ccccc4c3)nc2c1)c1cc(Br)ccc1Cl	Vaccinia mCherry inconclusive (no result: Marburg entry inh)
COC(=O)c1cn(-c2ccccc2)nc1-c1ccc(OC)cc1	none (no result: Marburg entry inh, LASV entry inh)
O=C(NNc1nc2ccccc2s1)c1ccccc1F	Marburg entry inh inconclusive, HCMV antiviral -67
O=C(NCCCN1CCN(c2ccccc2F)CC1)C1CCN(S(=O)(=O)c2cccs2)CC1	HCMV antiviral -68.3, FMDV antiviral inconclusive (no result: Vaccinia mCherry, VACV Venus inh)
CCOC(=O)C1=C(c2ccccc2)NC(SCC(=O)Nc2ccccc2C)=C(C#N)C1c1ccco1 (stereo unspecified)	Marburg entry inh 23µM, LASV entry inh inconclusive (no result: Vaccinia mCherry, VACV Venus inh)
COC(=O)Cn1c(=O)c2c(nc3n2CCCN3CCc2ccccc2)n(C)c1=O	HCMV antiviral -64
O=c1oc2ccc(F)cc2cc1-c1nc(-c2cccs2)no1	LASV entry inh inconclusive (no result: Marburg entry inh)
COc1cc(NC(=O)Cc2nn(C)c(=O)c3ccccc23)cc(OC)c1	Marburg entry inh inconclusive, HCMV antiviral -87.7, VACV Venus inh inconclusive, FMDV antiviral inconclusive (no result: Vaccinia mCherry)
CCC(c1nnnn1CCc1ccccc1)N(Cc1ccco1)Cc1cc2cc(C)cc(C)c2[nH]c1=O (stereo unspecified)	Marburg entry inh inconclusive, LASV entry inh inconclusive, HCMV antiviral -70.6, FMDV antiviral inconclusive (no result: Vaccinia mCherry)
Cc1ccc(S(=O)(=O)N2C[C@H]3n4c(=O)ccc(=O)n4C[C@H](OC(=O)Nc4cccs4)[C@@]3(O)C2)cc1	Vaccinia mCherry inconclusive, FMDV antiviral inconclusive (no result: Marburg entry inh, LASV entry inh)
N#Cc1ccccc1N/C=C/C(=O)c1ccc(Cl)cc1	Marburg entry inh inconclusive, LASV entry inh 12.6µM, VACV Venus inh inconclusive
Cc1c(Cl)cccc1NC(=S)NCCc1ccc(F)cc1	HCMV antiviral inconclusive
COC(=O)CS(=O)(=O)c1nc2ccccc2nc1N1CCCCC1	HCMV antiviral -66
CCCC(O)c1nnc(Nc2cccc(Cl)c2)s1 (stereo unspecified)	none (no result: Marburg entry inh, LASV entry inh, Vaccinia mCherry, VACV Venus inh, FMDV antiviral)
Cc1cccc(NC(=O)c2ccc(F)c(S(=O)(=O)N3CCN(c4ccc(F)cc4)CC3)c2)c1	LASV entry inh inconclusive, HCMV antiviral -73.3, Vaccinia mCherry inconclusive, VACV Venus inh inconclusive, FMDV antiviral inconclusive (no result: Marburg entry inh)
Brc1ccc(N2O[C@H]3C=C[C@@H]2C3)nc1	none (no result: Marburg entry inh, LASV entry inh, Vaccinia mCherry, VACV Venus inh, FMDV antiviral)
CCOC(=O)C1CCCN(S(=O)(=O)c2ccc3[nH]c(=O)oc3c2)C1 (stereo unspecified)	none
CCCCNC(=O)C1(C)CCCCN1C(=O)C1(c2ccc(Cl)cc2)CCCC1 (stereo unspecified)	none (no result: Marburg entry inh, LASV entry inh, Vaccinia mCherry, VACV Venus inh, FMDV antiviral)
